# “And” between values parts separate entries of the source, which are not always exact repeats. Equal values may be shown once. Results filed as inconclusive are left out. The source made the active and inactive calls. The calls were made as follows, unless noted: active = hit-call score of the fitted dose curve at least 0.9, where 1 is the maximum; inactive = score below 0.9.
# Assays:
# [1] = target: Nuclear respiratory factor 1 (Homo sapiens) (UniProt Q16656); experiment: ATG_NRF1_CIS: Attagene CIS-FACTORIAL HepG2 Assay for human Nuclear Respiratory Factor 1 (NRF1) Orphan Gene (AID 2282987); details: HepG2 NRF1 cis-element reporter, Attagene multiplex; actives raise or lower the signal
# Outline: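 Reporter mRNA induction or loss in HepG2 cells after 24 h dosing; cis-regulated reporter constructs report endogenous transcription-factor activity. Quantified by RT-PCR/capillary electrophoresis fluorescence, DMSO-referenced.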
# [2] = ATG_NFI_CIS: Attagene CIS-FACTORIAL HepG2 Assay for human Nuclear Factor I (NFI) (AID 2282989); details: HepG2 cis-regulatory reporter, NFI response element transcription; actives raise or lower the signal
# Outline: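 HepG2 cells transiently transfected with cis-element-driven multiplexed reporter transcription units, dosed for 24 h. Reporter mRNA quantified by RT-PCR, fluorescent labelling, HpaI digestion and capillary electrophoresis; bidirectional fit versus DMSO baseline.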
# [3] = target: Myc proto-oncogene protein (Homo sapiens) (UniProt P01106); experiment: ATG_Myc_CIS: Attagene CIS-FACTORIAL HepG2 Assay for human Myelocytomatosis (Myc) Proto-Oncogene Transcription Factor (AID 2282990); details: HepG2, Attagene cis-reporter transcription factor activity; actives raise or lower the signal
# Outline: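 Read-out: fluorescent reporter mRNA fragments resolved by capillary electrophoresis after RT-PCR. Human HepG2 liver cells carried transfected cis-element reporter units and were dosed for 24 h. Gain or loss of signal fitted relative to DMSO baseline.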
# [4] = ATG_NF_kB_CIS: Attagene CIS-FACTORIAL HepG2 Assay for human Nuclear Factor Kappa B (NF-kB) (AID 2282991); details: HepG2 Attagene cis-factorial NF-kB reporter mRNA; actives raise or lower the signal
# Outline: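 DMSO served as negative control and baseline for bidirectional curve fitting. Transiently transfected HepG2 cells were dosed for 24 h, then reporter transcripts were measured by RT-PCR with capillary electrophoresis detection.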
# [5] = ATG_NRF2_ARE_CIS: Attagene CIS-FACTORIAL HepG2 Assay for human Nuclear Factor Erythroid 2 Related Factor 2 (NFR2) response to Antioxidant Response Elements (ARE) (AID 2282992); details: HepG2 Attagene ARE/NRF2 reporter, transcription factor activity; actives raise or lower the signal;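 as to AC50: reporter mRNA level measured by RT-PCR and capillary electrophoresis fluorescence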
# Outline: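 HepG2 cells transiently transfected with multiplexed cis-regulated reporter transcription units measure endogenous transcription factor activity. Reporter mRNA at 24 h is quantified by RT-PCR, fluorescent labelling and capillary electrophoresis, with bidirectional fitting relative to DMSO.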
# [6] = ATG_Oct_MLP_CIS: Attagene CIS-FACTORIAL HepG2 Assay for human Octamer-Binding Transcription Factor (Oct) (AID 2282993); details: HepG2 Attagene cis-factorial Oct reporter, mRNA; actives raise or lower the signal
# Outline: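 HepG2 cells transiently transfected with cis-promoter-driven multiplexed reporter transcription units, dosed for 24 h. Reporter mRNA quantified by RT-PCR, fluorescent labelling, HpaI digestion and capillary electrophoresis; bidirectional fits versus DMSO baseline.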
# [7] = target: Cellular tumor antigen p53 (Homo sapiens) (UniProt P04637); experiment: ATG_p53_CIS: Attagene CIS-FACTORIAL HepG2 Assay for human p53 Transcription Factor (AID 2282994); details: HepG2 p53 cis-element reporter, Attagene mRNA; actives raise or lower the signal
# Outline: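 HepG2 cells transiently transfected with multiplexed cis-regulated reporter transcription units read endogenous TF activity. After 24 h compound exposure, reporter mRNA was quantified by RT-PCR, fluorescent labelling, HpaI digestion and capillary electrophoresis; bidirectional fits versus DMSO baseline.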
# [8] = BSK_3C_TissueFactor: BioMAP Diversity Plus: 3C Assay for Tissue Factor Biomarker Activity (AID 2282997); details: BioMAP 3C HUVEC, tissue factor biomarker readout; actives raise or lower the signal
# Outline: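 Human vascular primary cells (umbilical vein endothelium) received test chemical; Tissue Factor was determined by ELISA at 24 h, and both gain and loss of signal versus DMSO were fitted.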
# [9] = BSK_3C_uPAR: BioMAP Diversity Plus: 3C Assay for Urokinase-type plasminogen activator receptor (uPAR) Biomarker Activity (AID 2282998); details: BioMAP 3C HUVEC, uPAR biomarker ELISA; actives raise or lower the signal
# Outline: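 Human umbilical vein endothelial primary cells were exposed to test chemical for 24 h. Cell-surface uPAR was then quantified by ELISA, and responses were fitted bidirectionally against DMSO as negative control and baseline.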
# [10] = BSK_3C_VCAM1: BioMAP Diversity Plus: 3C Assay for Vascular cell adhesion molecule 1 (VCAM1) Biomarker Activity (AID 2282999); details: BioMAP 3C HUVEC, VCAM1 ELISA, cytokine-stimulated; actives raise or lower the signal
# Outline: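 Human umbilical vein endothelial cells (3C system), biomarker read by ELISA 24 h after dosing; bidirectional fit against DMSO baseline. Cytotoxicity tracked by SRB total-protein staining in parallel cultures at biomarker time.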
# [11] = BSK_4H_Eotaxin3: BioMAP Diversity Plus: 4H Assay for Eotaxin 3 Biomarker Activity (AID 2283000); details: primary human endothelial cells (HUVEC); actives raise or lower the signal;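 as to outcome: CCL26 protein level quantified by ELISA in parallel with SRB cytotoxicity check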
# Outline: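 Readout is Eotaxin-3 (CCL26) level by ELISA in primary human umbilical vein endothelial cells harvested 24 h after chemical exposure; activity fitted in both directions against DMSO control.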
# [12] = target: human Peroxisome Proliferator-activated Receptor alpha (PPARa), PPARA (gene 5465) (UniProt Q07869); experiment: ATG_PPARa_TRANS: Attagene TRANS-FACTORIAL HepG2 Assay for human Peroxisome Proliferator-activated Receptor alpha (PPARa) (AID 2283001; active = hit-call score of the fitted dose curve at least 0.9, where 1 is the maximum;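 as to AC50: potency for gain of reporter signal over DMSO so agonist or activator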)
# Outline: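 HepG2 cells transiently transfected with multiplexed GAL4-UAS reporters driven by exogenous chimeric NR-Gal4 proteins; reporter mRNA measured after 24 h dosing. Read-out by RT-PCR, 6-FAM labelling, HpaI digestion and capillary electrophoresis; gain of signal versus DMSO.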
# [13] = target: human Peroxisome Proliferator-activated Receptor delta (PPARd), PPARD (gene 5467) (UniProt Q03181); experiment: ATG_PPARd_TRANS: Attagene TRANS-FACTORIAL HepG2 Assay for human Peroxisome Proliferator-activated Receptor delta (PPARd) (AID 2283002; active = hit-call score of the fitted dose curve at least 0.9, where 1 is the maximum)
# Outline: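 Read-out: reporter mRNA induction, quantified by fluorescent RT-PCR products resolved by capillary electrophoresis. Human HepG2 liver cells carried transiently transfected Gal4-UAS reporter constructs with chimeric NR-Gal4 fusions. Cells were dosed for 24 h; DMSO served as baseline.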
# [14] = BSK_3C_Proliferation: Cell Proliferation Assessment in the BioMAP Diversity Plus: 3C Assay (AID 2283006); details: primary human endothelial cells (HUVEC);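 as to AC50: potency may reflect either rise or fall in cell number versus DMSO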
# Outline: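 Read-out is total protein by SRB absorbance at 560 nm, taken as a proxy for relative cell number. Primary human umbilical vein endothelium cultured below confluence was dosed for 48 h, TCA-fixed and SRB-stained; curves were fitted bidirectionally versus DMSO.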
# [15] = target: Peroxisome proliferator-activated receptor gamma (Homo sapiens) (UniProt P37231); experiment: ATG_PPARg_TRANS: Attagene TRANS-FACTORIAL HepG2 Assay for human Peroxisome Proliferator-activated Receptor-gamma (PPARg) (AID 2283007; active = hit-call score of the fitted dose curve at least 0.9, where 1 is the maximum)
# Outline: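 Chimeric NR-Gal4 transactivation is measured in transiently transfected HepG2 cells by reporter mRNA induction at 24 h. Detection uses RT-PCR with fluorescent labelling and capillary electrophoresis; DMSO defines baseline.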
# [16] = target: Nuclear receptor subfamily 1 group I member 2 (Homo sapiens) (UniProt O75469); experiment: ATG_PXR_TRANS: Attagene TRANS-FACTORIAL HepG2 Assay for human Pregnane X Receptor (PXR) (AID 2283008; active = hit-call score of the fitted dose curve at least 0.9, where 1 is the maximum)
# Outline: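 HepG2 cells transiently transfected with multiple reporter units, here a PXR-GAL4 chimera driving a GAL4-UAS reporter; 24 h compound exposure. Reporter mRNA measured by RT-PCR, FAM labelling and capillary electrophoresis; gain of signal fitted against DMSO baseline.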
# [17] = read-out: Intercellular Adhesion Molecule 1 (ICAM1), ICAM1 (gene 3383); experiment: BSK_3C_ICAM1: BioMAP Diversity Plus: 3C Assay for Intercellular Adhesion Molecule 1 (ICAM1) Biomarker Activity (AID 2283003); details: primary human endothelial cells (HUVEC); actives raise or lower the signal
# Outline: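 ICAM-1 levels measured by ELISA after HUVEC cultures in the 3C system had been dosed for 24 h. Gain or loss of signal relative to DMSO was fitted in both directions.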
# [18] = target: human Retinoic Acid Receptor beta (RARb), RARB (gene 5915) (UniProt P10826); experiment: ATG_RARb_TRANS: Attagene TRANS-FACTORIAL HepG2 Assay for human Retinoic Acid Receptor beta (AID 2283004; active = hit-call score of the fitted dose curve at least 0.9, where 1 is the maximum)
# Outline: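 Readout is reporter mRNA induction: RNA reverse-transcribed, PCR-amplified, FAM-labelled, HpaI-cut and resolved by capillary electrophoresis. Transiently transfected HepG2 cells carrying exogenous NR–Gal4 chimeras were dosed for 24 h; activity fitted upward relative to DMSO.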
# [19] = target: human Retinoic Acid Receptor gamma (RARg), RARG (gene 5916) (UniProt P13631); experiment: ATG_RARg_TRANS: Attagene TRANS-FACTORIAL HepG2 Assay for human Retinoic Acid Receptor gamma (RARg) (AID 2283009; active = hit-call score of the fitted dose curve at least 0.9, where 1 is the maximum)
# Outline: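 Transient transfection of HepG2 with multi-reporter constructs, then 24 h chemical treatment. Total RNA isolated, reverse-transcribed, PCR-amplified, fluorescently labelled and resolved by capillary electrophoresis; activity scored as mRNA induction versus DMSO.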
# [20] = target: Retinoic acid receptor alpha (Homo sapiens) (UniProt P10276); experiment: ATG_RARa_TRANS: Attagene TRANS-FACTORIAL HepG2 Assay for human Retinoic Acid Receptor alpha (RARa) (AID 2283005; active = hit-call score of the fitted dose curve at least 0.9, where 1 is the maximum)
# Outline: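 HepG2 transiently transfected with multiplex GAL4-UAS reporter units including a human RARa–GAL4 chimera; 24 h compound exposure. Reporter mRNA quantified by RT-PCR, 6-FAM labeling and capillary electrophoresis; gain of signal versus DMSO.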
# Sequence of human Retinoic Acid Receptor gamma (RARg), RARG (gene 5916) (P13631 whole entry, looked up): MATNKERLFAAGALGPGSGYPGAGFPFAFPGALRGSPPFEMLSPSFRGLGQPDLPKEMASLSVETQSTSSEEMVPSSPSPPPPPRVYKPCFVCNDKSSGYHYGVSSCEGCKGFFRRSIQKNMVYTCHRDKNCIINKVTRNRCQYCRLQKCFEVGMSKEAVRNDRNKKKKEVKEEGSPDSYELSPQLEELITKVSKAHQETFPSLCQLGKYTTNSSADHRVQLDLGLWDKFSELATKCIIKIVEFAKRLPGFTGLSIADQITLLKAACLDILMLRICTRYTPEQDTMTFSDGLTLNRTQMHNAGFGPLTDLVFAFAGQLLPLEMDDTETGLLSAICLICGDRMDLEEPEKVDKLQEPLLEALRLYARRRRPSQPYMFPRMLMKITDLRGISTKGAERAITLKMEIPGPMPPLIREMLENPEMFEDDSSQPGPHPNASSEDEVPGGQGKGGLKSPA
# Sequence of Nuclear respiratory factor 1 (Homo sapiens) (Q16656 whole entry, looked up): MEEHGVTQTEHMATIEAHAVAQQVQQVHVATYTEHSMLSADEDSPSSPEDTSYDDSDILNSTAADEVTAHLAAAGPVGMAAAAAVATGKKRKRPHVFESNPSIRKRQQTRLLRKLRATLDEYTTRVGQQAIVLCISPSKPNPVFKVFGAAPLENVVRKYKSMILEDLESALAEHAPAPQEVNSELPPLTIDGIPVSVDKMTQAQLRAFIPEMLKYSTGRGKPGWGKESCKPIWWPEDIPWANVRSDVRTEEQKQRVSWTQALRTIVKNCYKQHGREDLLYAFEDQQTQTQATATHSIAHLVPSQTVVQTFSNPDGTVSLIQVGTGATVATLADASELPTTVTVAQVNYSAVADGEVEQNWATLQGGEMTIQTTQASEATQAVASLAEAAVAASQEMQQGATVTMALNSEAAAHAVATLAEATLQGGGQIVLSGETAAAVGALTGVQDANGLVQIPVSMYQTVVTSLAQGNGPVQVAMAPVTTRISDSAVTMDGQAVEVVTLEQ
# Sequence of human Retinoic Acid Receptor beta (RARb), RARB (gene 5915) (P10826 whole entry, looked up, the tested form may be a part): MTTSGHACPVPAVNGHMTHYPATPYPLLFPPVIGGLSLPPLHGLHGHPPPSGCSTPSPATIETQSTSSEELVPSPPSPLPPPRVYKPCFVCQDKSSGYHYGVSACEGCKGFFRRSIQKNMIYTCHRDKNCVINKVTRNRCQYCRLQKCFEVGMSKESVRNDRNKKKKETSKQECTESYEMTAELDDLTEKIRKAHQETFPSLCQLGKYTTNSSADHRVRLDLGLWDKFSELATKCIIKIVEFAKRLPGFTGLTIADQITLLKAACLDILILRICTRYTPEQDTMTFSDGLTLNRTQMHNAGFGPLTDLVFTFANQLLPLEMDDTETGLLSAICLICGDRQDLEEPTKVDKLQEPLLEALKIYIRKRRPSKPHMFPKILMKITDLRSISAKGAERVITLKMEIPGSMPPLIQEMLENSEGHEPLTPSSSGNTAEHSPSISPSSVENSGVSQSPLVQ
# Sequence of human Peroxisome Proliferator-activated Receptor delta (PPARd), PPARD (gene 5467) (Q03181 whole entry, looked up, the tested form may be a part): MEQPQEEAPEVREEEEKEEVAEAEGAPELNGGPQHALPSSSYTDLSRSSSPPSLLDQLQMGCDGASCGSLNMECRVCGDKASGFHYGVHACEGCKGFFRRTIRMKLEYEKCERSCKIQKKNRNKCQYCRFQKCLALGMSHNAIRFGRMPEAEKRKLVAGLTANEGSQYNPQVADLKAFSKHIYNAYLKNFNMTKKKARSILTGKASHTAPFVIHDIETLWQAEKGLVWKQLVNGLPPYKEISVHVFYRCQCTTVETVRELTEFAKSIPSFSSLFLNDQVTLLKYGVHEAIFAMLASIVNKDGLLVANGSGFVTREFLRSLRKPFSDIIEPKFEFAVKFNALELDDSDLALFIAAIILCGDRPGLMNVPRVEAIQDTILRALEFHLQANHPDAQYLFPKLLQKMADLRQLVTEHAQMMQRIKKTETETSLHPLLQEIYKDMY
# Sequence of Peroxisome proliferator-activated receptor gamma (Homo sapiens) (P37231 whole entry, looked up, the tested form may be a part): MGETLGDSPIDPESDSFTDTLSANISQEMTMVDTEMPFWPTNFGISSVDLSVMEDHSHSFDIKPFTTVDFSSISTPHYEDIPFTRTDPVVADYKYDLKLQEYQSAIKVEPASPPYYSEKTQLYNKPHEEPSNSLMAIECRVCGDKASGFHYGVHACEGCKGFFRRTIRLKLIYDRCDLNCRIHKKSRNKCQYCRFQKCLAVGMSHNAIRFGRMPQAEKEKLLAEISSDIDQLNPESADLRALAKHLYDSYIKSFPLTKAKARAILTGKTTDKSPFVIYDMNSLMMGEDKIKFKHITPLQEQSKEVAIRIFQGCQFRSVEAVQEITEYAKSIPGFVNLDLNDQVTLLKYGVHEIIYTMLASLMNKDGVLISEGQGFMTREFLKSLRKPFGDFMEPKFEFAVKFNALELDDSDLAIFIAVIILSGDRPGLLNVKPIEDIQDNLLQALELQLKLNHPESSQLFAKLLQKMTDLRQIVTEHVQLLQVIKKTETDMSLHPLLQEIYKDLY
# Sequence of Myc proto-oncogene protein (Homo sapiens) (P01106 whole entry, looked up, the tested form may be a part): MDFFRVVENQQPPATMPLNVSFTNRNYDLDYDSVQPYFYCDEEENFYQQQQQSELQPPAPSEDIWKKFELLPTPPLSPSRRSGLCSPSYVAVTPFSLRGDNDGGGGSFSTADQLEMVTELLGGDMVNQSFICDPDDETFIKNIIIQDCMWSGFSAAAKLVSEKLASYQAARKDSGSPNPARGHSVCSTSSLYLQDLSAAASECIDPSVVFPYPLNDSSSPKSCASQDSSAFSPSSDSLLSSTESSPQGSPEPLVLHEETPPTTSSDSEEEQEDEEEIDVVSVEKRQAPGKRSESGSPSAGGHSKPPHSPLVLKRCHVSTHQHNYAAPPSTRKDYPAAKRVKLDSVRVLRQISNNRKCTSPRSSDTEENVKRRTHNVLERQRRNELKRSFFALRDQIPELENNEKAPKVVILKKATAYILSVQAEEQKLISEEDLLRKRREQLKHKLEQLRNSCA
# Sequence of Nuclear receptor subfamily 1 group I member 2 (Homo sapiens) (O75469 whole entry, looked up, the tested form may be a part): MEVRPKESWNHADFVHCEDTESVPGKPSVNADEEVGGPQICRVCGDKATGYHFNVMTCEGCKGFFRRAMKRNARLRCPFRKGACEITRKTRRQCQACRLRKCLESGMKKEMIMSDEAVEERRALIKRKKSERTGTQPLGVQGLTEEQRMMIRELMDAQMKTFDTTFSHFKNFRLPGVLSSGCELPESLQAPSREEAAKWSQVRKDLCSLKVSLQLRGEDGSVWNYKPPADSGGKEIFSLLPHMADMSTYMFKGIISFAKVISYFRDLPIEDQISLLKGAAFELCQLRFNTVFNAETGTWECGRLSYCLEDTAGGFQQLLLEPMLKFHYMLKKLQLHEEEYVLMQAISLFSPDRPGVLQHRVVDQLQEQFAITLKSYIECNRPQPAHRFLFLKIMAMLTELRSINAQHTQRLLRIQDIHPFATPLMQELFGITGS
# Sequence of Cellular tumor antigen p53 (Homo sapiens) (P04637 whole entry, looked up): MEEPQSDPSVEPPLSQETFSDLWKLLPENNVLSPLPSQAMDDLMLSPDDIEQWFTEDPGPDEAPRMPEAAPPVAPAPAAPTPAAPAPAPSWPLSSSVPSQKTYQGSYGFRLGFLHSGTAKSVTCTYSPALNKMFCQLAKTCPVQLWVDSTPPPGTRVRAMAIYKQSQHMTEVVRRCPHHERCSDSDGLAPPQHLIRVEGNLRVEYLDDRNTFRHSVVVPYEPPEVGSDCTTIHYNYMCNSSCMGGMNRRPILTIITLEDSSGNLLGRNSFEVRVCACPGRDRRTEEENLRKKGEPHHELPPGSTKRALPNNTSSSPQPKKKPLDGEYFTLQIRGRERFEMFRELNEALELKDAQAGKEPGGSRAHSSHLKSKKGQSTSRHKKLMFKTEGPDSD
# Sequence of human Peroxisome Proliferator-activated Receptor alpha (PPARa), PPARA (gene 5465) (Q07869 whole entry, looked up, the tested form may be a part): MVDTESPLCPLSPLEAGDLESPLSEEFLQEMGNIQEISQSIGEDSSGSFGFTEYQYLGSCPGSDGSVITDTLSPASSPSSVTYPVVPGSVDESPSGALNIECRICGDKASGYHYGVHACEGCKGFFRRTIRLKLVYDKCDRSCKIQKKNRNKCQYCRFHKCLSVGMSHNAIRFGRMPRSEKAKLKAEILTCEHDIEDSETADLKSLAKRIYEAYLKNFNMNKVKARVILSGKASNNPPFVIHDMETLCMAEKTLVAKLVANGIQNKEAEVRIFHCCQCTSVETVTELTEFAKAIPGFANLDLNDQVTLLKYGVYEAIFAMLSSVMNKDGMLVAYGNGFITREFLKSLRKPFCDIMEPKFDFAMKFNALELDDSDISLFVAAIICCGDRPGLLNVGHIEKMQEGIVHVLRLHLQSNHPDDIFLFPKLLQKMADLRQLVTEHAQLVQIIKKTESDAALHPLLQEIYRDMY
# Sequence of Retinoic acid receptor alpha (Homo sapiens) (P10276 whole entry, looked up, the tested form may be a part): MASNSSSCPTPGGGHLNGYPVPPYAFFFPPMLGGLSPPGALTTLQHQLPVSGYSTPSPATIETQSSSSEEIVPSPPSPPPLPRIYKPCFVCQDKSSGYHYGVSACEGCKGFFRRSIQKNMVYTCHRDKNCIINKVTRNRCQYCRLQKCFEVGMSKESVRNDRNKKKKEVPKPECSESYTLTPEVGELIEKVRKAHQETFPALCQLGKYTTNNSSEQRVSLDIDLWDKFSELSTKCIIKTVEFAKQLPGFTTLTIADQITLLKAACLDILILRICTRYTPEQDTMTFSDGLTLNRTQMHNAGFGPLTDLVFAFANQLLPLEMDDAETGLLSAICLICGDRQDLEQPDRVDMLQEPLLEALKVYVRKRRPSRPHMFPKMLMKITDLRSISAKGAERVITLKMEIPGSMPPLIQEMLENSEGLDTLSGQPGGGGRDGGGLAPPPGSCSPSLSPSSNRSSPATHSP
structure (smiles),measurement,setting,value
CCC1(C)C(=O)N(Cl)C(=O)N1Cl (stereo unspecified),outcome,[1],inactive
same,AC50,[2],60.6 µM (active)
same,outcome,[3],inactive
same,outcome,[4],inactive
same,AC50,[5],27.1 µM (active)
same,AC50,[6],27.4 µM (active)
same,outcome,[7],inactive
same,outcome,[8],inactive
same,outcome,[9],inactive
same,outcome,[10],inactive
same,outcome,[11],inactive
same,outcome,[12],inactive
same,outcome,[13],inactive
same,outcome,[14],inactive
same,outcome,[15],inactive
same,outcome,[16],inactive
CCCCCCC=O,outcome,[1],inactive
same,outcome,[2],inactive
same,outcome,[3],inactive
same,outcome,[4],inactive
same,outcome,[5],inactive
same,outcome,[6],inactive
same,outcome,[7],inactive
same,outcome,[8],inactive
same,outcome,[9],inactive
same,outcome,[10],inactive
same,outcome,[11],inactive
same,outcome,[12],inactive
same,outcome,[13],inactive
same,outcome,[17],inactive
same,outcome,[18],inactive
same,outcome,[14],inactive
same,outcome,[16],inactive
same,outcome,[19],inactive
CCCCC1C(=O)N(c2ccccc2)N(c2ccccc2)C1=O,outcome,[1],inactive
same,outcome,[2],inactive
same,outcome,[3],inactive
same,outcome,[4],inactive
same,AC50,[5],6.46 µM (active)
same,outcome,[6],inactive
same,outcome,[7],inactive
same,outcome,[8],inactive
same,AC50,[9],10.2 µM (active)
same,outcome,[10],inactive
same,outcome,[11],inactive
same,outcome,[17],inactive
same,outcome,[18],inactive
same,outcome,[14],inactive
same,AC50,[15],22.6 µM (active)
same,AC50,[16],1.01 µM (active)
same,outcome,[19],inactive
CCCCCCCCCCCCC,outcome,[1],inactive
same,outcome,[2],inactive
same,outcome,[3],inactive
same,outcome,[4],inactive
same,outcome,[5],inactive
same,outcome,[6],inactive
same,outcome,[7],inactive
same,outcome,[12],inactive
same,outcome,[13],inactive
same,outcome,[15],inactive
same,outcome,[16],inactive
CC(C)CCCCCOC(=O)CS,outcome,[1],inactive
same,outcome,[2],inactive
same,outcome,[3],inactive
same,outcome,[4],inactive
same,AC50,[5],19.5 µM (active)
same,outcome,[6],inactive
same,outcome,[7],inactive
same,outcome,[8],inactive
same,outcome,[9],inactive
same,outcome,[10],inactive
same,outcome,[11],inactive
same,outcome,[12],inactive
same,outcome,[17],inactive
same,outcome,[14],inactive
same,AC50,[15],19.5 µM (active)
same,outcome,[16],inactive
c1ccc(Nc2cccc3ccccc23)cc1,AC50,[1],52.1 µM (active)
same,AC50,[2],50.1 µM (active)
same,AC50,[3],46.7 µM (active)
same,outcome,[4],inactive
same,AC50,[5],33.4 µM (active)
same,AC50,[6],53.3 µM (active)
same,AC50,[7],57.1 µM (active)
same,AC50,[8],36.1 µM (active) and 34.1 µM (active)
same,AC50,[9],27.6 µM (active) and 24.7 µM (active)
same,AC50,[10],36.8 µM (active) and 36.9 µM (active)
same,AC50,[11],32.8 µM (active) and 18 µM (active)
same,AC50,[12],9.04 µM (active)
same,outcome,[18],inactive
same,AC50,[14],27 µM (active) and 30.4 µM (active)
same,AC50,[16],12.6 µM (active)
C1CCSC1,outcome,[1],inactive
same,outcome,[2],inactive
same,outcome,[3],inactive
same,outcome,[4],inactive
same,outcome,[5],inactive
same,outcome,[6],inactive
same,outcome,[7],inactive
same,outcome,[12],inactive
same,outcome,[13],inactive
same,outcome,[15],inactive
Fc1ccc(Br)cc1,outcome,[1],inactive
same,outcome,[2],inactive
same,outcome,[3],inactive
same,outcome,[4],inactive
same,outcome,[5],inactive
same,outcome,[6],inactive
same,outcome,[7],inactive
same,outcome,[8],inactive
same,outcome,[9],inactive
same,outcome,[10],inactive
same,outcome,[11],inactive
same,outcome,[12],inactive
same,outcome,[17],inactive
same,outcome,[18],inactive
same,outcome,[20],inactive
same,outcome,[14],inactive
same,outcome,[16],inactive
same,outcome,[19],inactive

# Reference: PubChem BioAssay (EPA / NIEHS)
